Measured values from PubChem BioAssay AID434989 (The Scripps Research Institute Molecular Screening Center, 2010).
Among all 330,000 compounds or so, about 1,400 (0.42%) were called active. For the sample, actives were picked, then their nearest neighbours and some compounds at random. Values without a mark were called inactive.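 How the source made its calls: active means inhibition above its plate's threshold, mean inhibition of all tested compounds on the plate plus 3 SD (cut at about 37% in these data); inactive means the rest.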

Biological target: Orexin/Hypocretin receptor type 1 (Homo sapiens) (UniProt O43613)
Assay: blockers of orexin-A calcium signaling via HCRTR1 – fluorescence, CHO/OX1R cells, Fluo-8 calcium, primary screen (AID 434989);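 further: 0% = orexin A challenge wells and 100% = SB-334867-A antagonist wells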
Settings: Fluo-8 calcium fluorescence, at 5 µM, active compounds read high

Chain of Orexin/Hypocretin receptor type 1 (Homo sapiens) (O43613 whole entry, looked up): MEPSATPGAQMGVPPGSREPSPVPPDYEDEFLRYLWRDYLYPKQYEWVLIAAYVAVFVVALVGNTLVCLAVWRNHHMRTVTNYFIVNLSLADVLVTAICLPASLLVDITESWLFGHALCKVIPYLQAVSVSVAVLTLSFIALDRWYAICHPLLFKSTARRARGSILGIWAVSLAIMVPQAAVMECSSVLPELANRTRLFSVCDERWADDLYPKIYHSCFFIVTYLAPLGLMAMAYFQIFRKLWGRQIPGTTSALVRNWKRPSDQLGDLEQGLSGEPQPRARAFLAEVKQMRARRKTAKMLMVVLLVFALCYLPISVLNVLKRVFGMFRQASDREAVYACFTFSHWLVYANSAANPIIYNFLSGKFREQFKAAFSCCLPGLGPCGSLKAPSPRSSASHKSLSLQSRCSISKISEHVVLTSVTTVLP

| Compound | inhibition |
| --- | --- |
| O=C(COC(=O)c1ccc([N+](=O)[O-])o1)NC12CC3CC(CC(C3)C1)C2 | -17.3% |
| CCN(C[C@H]1N[C@@](CC)(C(=O)OC)[C@H]2C(=O)N(Cc3ccccc3)C(=O)[C@@H]12)S(=O)(=O)c1ccccc1 | -23.9% |
| O=C(CNC(=O)c1cccnc1)N/N=C/c1cccnc1 | 1.04% |
| CC(=O)N(O)CCCCCNC(=O)CCC(=O)N(O)CCCCCNC(=O)CCC(=O)N(O)CCCCCNC(=O)CCC(=O)O | -5.54% |
| CCN(CC)S(=O)(=O)c1ccc(N(C)Cc2ccc(C(F)(F)F)cc2)nc1 | 29.3% |
| C=CC[C@@H](CC(=O)NCCO)C(=O)N[C@H](C)COC(=O)[C@@H](CC=C)CC(=O)OC(C)(C)C | 1.19% |
| CCOc1ccc(CCNC(=O)C(CC)n2nc(C)n3c(cc4sccc43)c2=O)cc1OCC (stereo not drawn) | 64.5% (active) |
| Cc1cc(-c2csc(N)n2)c(C)n1Cc1ccccc1 | -19.7% |
| COc1cc(/C=C/C(=O)Nc2ccc(OC)c(S(=O)(=O)N3CCOCC3)c2)ccc1OCC#N | 9.74% |
| O=C(NN=C1CCC(=NNC(=O)c2cccnc2)CC1)c1cccnc1 | -6.2% |
| Cc1cc(N2C(=O)C(O)=C(C(=O)c3ccc(C)o3)C2c2ccc(OCc3ccccc3)cc2)no1 (stereo not drawn) | -19.8% |
| CN(C)CCNC(=O)c1[nH]nc2c1CCc1ccccc1-2 | -12% |
| Oc1c(Cl)cc(Cl)c(Cl)c1Cc1c(O)c(Cl)cc(Cl)c1Cl | 42.3% (active) |
| O=C(NCC(=O)N1CCCC(C(F)(F)F)C1)c1ccccc1F (stereo not drawn) | 0.97% |
| Cc1ccccc1S(=O)(=O)N1[C@@H](c2cccc(Cl)c2)C(C(=O)O)=CC[C@H]1c1ccc(Cl)cc1 | 52.1% (active) |
| COc1ccc(C(=O)C(C)OC(=O)c2cccc(S(=O)(=O)Nc3c(C)n(C)n(-c4ccccc4)c3=O)c2)cc1 (stereo not drawn) | -5.98% |
| COc1ccc(Nc2ccc([N+](=O)[O-])cn2)cn1 | -22.9% |
| CC(=O)c1c(C)[nH]c(C(=O)COC(=O)c2cccs2)c1C | -11.4% |
| COc1cccc(-c2sc3ccc(OC)cc3c2-c2ccc(OCCN3CCCCC3)cc2)c1 | 29.6% |
| CC(C)(C)OC(=O)C1=C(CO)CS[C@@H]2[C@H](NC(=O)Cc3ccccc3)C(=O)N12 | 1.11% |
| Nc1nc(COC(=O)CCC(=O)c2ccc(Cl)cc2)nc(Nc2ccccc2)n1 | 67.8% (active) |
| CC(C)N(C(=O)[C@H]1C[C@H](CC(=O)NCCC2=CCCCC2)C(=O)N2CCc3c([nH]c4cc(CCC(=O)N(C)C)ccc34)[C@]12C)C(C)C | -35.9% |
| O=C(CN1C(=O)NC2(CCCCC2)C1=O)NCCc1c[nH]c2ccccc12 | -22.5% |
